Source: PubChem BioAssay (The Scripps Research Institute Molecular Screening Center)
Compounds with a hit are over-represented: about 4.1% of the library has one in this group of screens.
hgDAF-12 ag = agonists of H. glycines DAF-12 nuclear receptor; HEK293 GAL4-hgDAF12 UAS-luciferase reporter, agonist luminescence; normalized to butyrate control; activation, % at 6.8 µM; 370,000 tested, 1.8% active;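 active means activation above a cutoff set at the mean of all screened compounds plus 3 SD, cut at about 10% in these data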;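 further: 0% = DMSO wells and 100% = sodium butyrate wells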
ssDAF12 agonist = S. stercoralis DAF-12 activation, primary screen; activation, % at 6.8 µM; AID 652126; 370,000 tested, 1% active; HEK293 ssDAF-12/GRIP1 lit1-tk-luc reporter, luminescence; % of 3 µM dafachronic acid response;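 active means activation above the mean over all tested compounds plus 3 SD, cut at about 0.9% in these data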;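 further: 0% = DMSO-only wells and 100% = 3 µM delta7-dafachronic acid wells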
DAX1 inh-1 = inhibitors of DAX1 repression of SF-1 activated StAR promoter | HEK293T StAR-luciferase reporter, SF-1/DAX-1 repression relief | inhibition, % at 6.8 µM | 370,000 tested, 1.1% active | AID 652010;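 active means inhibition above the mean over all tested compounds plus 3 SD, cut at about 3.6% in these data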;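 further: 0% = DAX-1 cells with DMSO and 100% = cells lacking DAX-1 with DMSO; higher inhibition means more luminescence from relief of DAX-1 repression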
hcDAF12 agonist = H. contortus DAF-12 activation, primary screen; HEK293 hcDAF-12 lit1-tk-luc reporter, luminescence; 0% DMSO, 100% Δ7-dafachronic acid; activation, % at 6.8 µM; 370,000 tested, 1.4% active;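 active means activation above the mean of all tested compounds plus 3 SD, cut at about 5.5% in these data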;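 further: 100% = response to 3 µM Δ7-dafachronic acid high control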
DAX1 inh-2 = inhibits human nuclear receptor DAX1; P51843; HEK293 Gal4-DAX1 luciferase reporter, luminescence; inhibition, % at 6.75 µM; 340,000 tested, 0.99% active; AID 504766;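 active means inhibition above the mean over all tested compounds plus 3 SD, cut at about 4.2% in these data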;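 further: 0% = DAX1-transfected cells with DMSO and 100% = empty-vector control cells with DMSO; inhibition shows as a rise in luminescence from relieved DAX1 repression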
Target sequence (P51843 207-470 limits assumed): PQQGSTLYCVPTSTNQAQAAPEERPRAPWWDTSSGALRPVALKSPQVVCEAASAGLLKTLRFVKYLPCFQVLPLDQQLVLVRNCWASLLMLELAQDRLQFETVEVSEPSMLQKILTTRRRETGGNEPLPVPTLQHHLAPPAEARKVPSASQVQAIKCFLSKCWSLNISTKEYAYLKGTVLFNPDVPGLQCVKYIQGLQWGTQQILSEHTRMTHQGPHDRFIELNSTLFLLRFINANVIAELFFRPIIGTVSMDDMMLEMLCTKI
The depositor's hits bear a star; · = no result shown; ! = repeats disagree.

SMILES | hgDAF-12 ag | ssDAF12 agonist | DAX1 inh-1 | hcDAF12 agonist | DAX1 inh-2
Cn1c(/C(C#N)=C(\O)c2cccc(F)c2)nc2ccccc21 | 3 | 1.4* | 0 | 4 | 1
O=C(O)COc1ccc(Br)cc1/C=N\Nc1ccccn1 | · | · | · | · | 4.7*
COc1cc(CNCCc2ccccc2)cc(Br)c1OCC(=O)Nc1ccccc1C | 1 | 0 | 1 | -2 | 4.3*
COC(=O)N(C)c1nc2ccccc2s1 | 5 | -1 | 0 | -1 | 2
CSC1=NC2(C[C@H]2c2ccccc2)C(=O)N1C (some centres not stated) | -1 | -1 | 0 | 2 | 0
CC(C)c1ccc(NC(=S)N2CCCC2)cc1 | 6 | 0 | 3.9* | 5 | 2
CC(=O)Nc1cccc(-c2csc(C(O)c3cccc(Cl)c3)n2)c1 (configuration not stated) | -1 | -1 | -1 | 0 | ·
CCOc1ccccc1-c1cc(NC)ncn1 | -2 | 0 | 0 | -2 | ·
CN(C)S(=O)(=O)c1cccc(-c2nnc(SCCNCCO)n2-c2ccc(F)cc2)c1 | 1 | -1 | 1 | 1 | 1
COC(=O)[C@]12C[C@H](CC(=O)NCc3ccc(OC)c(OC)c3)C(=O)N(Cc3cccc4ccccc34)C1=C[C@H](COCc1ccccc1)O[C@@H]2C | 0 | -2 | -1 | -5 | ·
NC(Cc1ccc(Cl)cc1)c1csc(Nc2ccc(S(N)(=O)=O)cc2)n1 (configuration not stated) | -1 | -1 | 4.3* | 0 | ·
O=C(c1cnc2nc3ccccc3n2c1)c1cc(F)ccc1O | 7 | 0 | 3 | 5.6* | 0
Cc1cccn2c(=O)c3cc(C(=O)NCCCOC(C)C)sc3nc12 | -1 | -1 | 0 | 1 | 2
COc1ccc2nc(NC(=O)Nc3ccccc3OC)sc2c1 | 9 | 0 | 2 | 2 | 3
N/C(=N\OC(=O)CCC1CCCC1)c1ccccn1 | 8 | 0 | 4.2* | 1 | 2
COc1ccc(Cc2nc(-c3cccs3)no2)cc1 | 11* | -1 | 1 | 0 | 0
Cc1cc2c(cc1C)-n1nnnc1C(N1CCN(c3ccccn3)CC1)C(c1ccc3c(c1)OCO3)=N2 (configuration not stated) | 8 | 0 | 1 | 6.3* | ·
CC(=O)Nc1ccccc1C(F)(F)F | 1 | -1 | 0 | 0 | 4.3*
S=C(N/N=C/c1cccs1)NC1CC2CCC1C2 (configuration not stated) | 11* | -1 | 0 | -1 | ·
O=C(c1cccs1)N1CC[C@H]2[C@H](CCCN2Cc2ccc(F)cc2)C1 | 0 | -2 | 0 | -1 | ·
O=C(Nc1ccc(NC(=O)C2CC2)cc1)c1ccco1 | 11* | 0 | 1 | 2 | 0
Cc1cccc(C)c1NC(=O)COn1nnc2ccc(C(F)(F)F)cc21 | -3 | -1 | 0 | -1 | 0
CN(CC(=O)Nc1ccccc1C(F)(F)F)C(=O)CSCc1ccc(Cl)c(Cl)c1 | -4 | -2 | -1 | 0 | -1
COC(=O)CNC(=O)c1cc(OC)cc(OC)c1 | -1 | -1 | 3.8* | -1 | 1
Brc1ccc(-c2noc(CCc3ccccc3)n2)cc1 | 3 | -1 | 1 | -1 | 4.7*
SMILES | hgDAF-12 ag | ssDAF12 agonist | DAX1 inh-1 | hcDAF12 agonist | DAX1 inh-2
CN(C)S(=O)(=O)c1ccc2nc(NC(=O)c3cccnc3)sc2c1 | 11* | 0 | 1 | 3 | 4.7*
Nc1cc(-c2ccc(OC(F)(F)F)cc2)nn1-c1ccc(Cl)c(Cl)c1 | 0 | -1 | 0 | -1 | ·
Nc1cc(=O)[nH]c(SCCNS(=O)(=O)c2ccccc2)n1 | 3 | 0.9* | 0 | 3 | -2
CCc1nnc(NC(=O)Nc2ccc(OC)cc2)s1 | 4 | -1 | 1 | 0 | 0
CCCn1c(SCC(=O)N2CCCC(C)C2)nnc1-c1cccnc1 (configuration not stated) | 0 | -1 | 0 | -1 | 0
COc1cc2c(cc1N)-c1ccc(N)cc1C2=O | 8 | -1 | 2 | 1 | 1
COCc1ccc(C(=O)N(C)C2CCCN(Cc3ccccc3F)C2)o1 (configuration not stated) | 1 | -1 | 0 | 0 | 1
O=C(Nc1nc2ccc(F)cc2s1)C1CCCO1 (configuration not stated) | 11* | 0 | 4.0* | 5 | 1
N/C(Cc1ccccc1Sc1ccccc1)=N\O | 3 | -2 | 0 | -2 | -2
Cc1ccc(C(=O)Nc2nccc(C)n2)cc1 | 7 | -1 | 0 | 2 | 4.8*
Cc1ccc(C)c(NC(=S)Nc2ncccc2C)c1 | 12* | 0 | 2 | 2 | 1
Nn1c(SCc2ccccc2)nc2ccccc21 | 12* | 0 | 1 | 2 | 1
Cc1ccccc1Nc1nc(N)nc(COC(=O)c2cccn2C)n1 | 8 | 0 | 3 | 2 | 5.5*
O=C(Nc1ccc(C(=O)N2CCCCC2)cc1)[C@H]1O[C@@H](n2ccc(=O)[nH]c2=O)[C@H](O)[C@@H]1O | 1 | -1 | 3.7* | 1 | ·
COc1ccc2[nH]c3c(c2c1)CCN[C@]31C(=O)N(c2ccccc2)c2ccccc21 | 1 | -1 | -1 | -3 | ·
Cc1ccc(-n2c(SCC(=O)NN=Cc3c[nH]c4ccccc34)nnc2-c2ccccc2)cc1 | -2 | 0 | -1 | 1 | ·
CC(Cc1cnccn1)NC(=O)c1cc(COc2ccc(F)cc2F)on1 (configuration not stated) | -2 | -1 | 0 | -2 | 1
CCC(CO)NCc1ccccc1OC(C)C (configuration not stated) | -1 | -1 | -1 | 0 | 5.0*
O=C(c1ccccc1)c1c[nH]c2ccccc12 | 4 | -1 | 0 | 1 | 2
CC(Sc1nnc(C2CC2)n1-c1ccccc1)C(=O)N1CCCC1 (configuration not stated) | 13* | -1 | 0 | 0 | 1
Nc1c(C(=O)N2CCN(CCc3ccccc3)CC2)cnn1-c1ccccc1 | -1 | 0 | 0 | 0 | ·
Cc1cc(N2CCNC[C@@H]2C)ccc1N1CCN(Cc2ccccc2)[C@H](C)C1 | 0 | -1 | 0 | -1 | ·
C[C@@H]1COc2cc(Br)ccc2S(=O)(=O)N1Cc1cn(CCC2OCCO2)nn1 | -1 | -1 | -1 | -2 | ·
Cc1ccc(C(=O)Nc2nc(C)c(C(=O)N(C)C)s2)o1 | 2 | -1 | 4.4* | 2 | 2
O=C(c1cccc(Br)c1)c1coc2ccc(O)cc12 | 13* | 0 | 1 | 4 | 1
Cc1ccc(N(CC(=O)NCC2CCCO2)C(=O)Cn2nnc(-c3cccs3)n2)cc1 (configuration not stated) | 12* | 1.1* | 3 | 5.6* | -1
O=C(N[C@H](C(=O)N1CCC[C@H]1C(=O)NC1CCCC1)c1ccccc1)C1CCCC1 | -1 | -1 | 0 | -1 | ·
C=CCN1C(C(=O)OC)CN(Cc2cn(Cc3ccc(F)cc3)nn2)CCS1(=O)=O (configuration not stated) | 1 | -1 | 2 | -2 | ·
